Source: PubChem BioAssay AID1159580 (chemical genetic matrix, 2015)
Values joined by “and” are separate entries in the source; they are usually repeats but may differ in a detail not shown here. Identical values can stand only once. In all, about 5,500 compounds went through this assay and about 2,000 (36%) were called active. About 18% were inconclusive and are not listed. Rule as the data show it: active = normalized growth mostly below about 0.91 (no sharp cut-off); inconclusive = no clear call, values can overlap the other calls; inactive = mostly above about 0.92. This is one part of the list.

Assay: chemical genetic growth profiling, strain panel (AID 1159580);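 also: tested at 20 µM; growth read once vehicle control cultures reached saturation at 30 °C; 1 = growth at the plate median or of vehicle wells; lower values mean less growth of the strain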
Details: S. cerevisiae deletion strains, growth OD

Measured: normalized growth

CCCN(CCC)c1c([N+](=O)[O-])cc(C(F)(F)F)cc1[N+](=O)[O-]
inactive: locus YAL013W, strain DEP1, hits give low values 1.02 | locus YAL021C, strain ccr4, hits give low values 1 | locus YAL026C, strain drs2, hits give low values 0.999 | locus YAL030W, strain snc1, hits give low values 1 | locus YBL061C, strain skt5, hits give low values 1.01 | locus YBR009C, strain hhf1, hits give low values 0.995 | locus YBR021W, strain FUR4, hits give low values 1.03 | locus YBR023C, strain chs3, hits give low values 1.01 | locus YBR171W, strain sec66, hits give low values 0.985 | locus YBR229C, strain ROT2, hits give low values 1 | locus YBR231C, strain swc5, hits give low values 1.02 | locus YBR279W, strain paf1, hits give low values 1.01 | locus YCL011C, strain gbp2, hits give low values 0.97 | locus YCL016C, strain dcc1, hits give low values 1 | locus YCL029C, strain bik1, hits give low values 1.01 | locus YCL061C, strain MRC1, hits give low values 0.984 | locus YCL069W, strain vba3, hits give low values 0.977 | locus YCR088W, strain abp1, hits give low values 0.976 | locus YDL005C, strain med2, hits give low values 1.01 | locus YDL035C, strain GPR1, hits give low values 1.04 | locus YDL040C, strain nat1, hits give low values 1 | locus YDL074C, strain BRE1, hits give low values 1.04 | locus YDL101C, strain DUN1, hits give low values 0.997 | locus YDL134C, strain PPH21, hits give low values 0.995 | locus YDL185W, strain tfp1, hits give low values 1.02 | locus YDL192W, strain arf1, hits give low values 1.02 | locus YDR001C, strain nth1, hits give low values 0.981 | locus YDR069C, strain doa4, hits give low values 1.02 | locus YDR101C, strain arx1, hits give low values 1.01 | locus YDR137W, strain rgp1, hits give low values 0.957 | locus YDR150W, strain NUM1, hits give low values 1.02 | locus YDR159W, strain sac3, hits give low values 0.989 | locus YDR162C, strain NBP2, hits give low values 1 | locus YDR195W, strain ref2 0.987 | locus YDR297W, strain sur2, hits give low values 1 | locus YDR318W, strain mcm21, hits give low values 1.01 | locus YDR334W, strain swr1, hits give low values 0.994 | locus YDR335W, strain msn5, hits give low values 1.01 | locus YDR388W, hits give low values 1 | locus YDR392W, strain spt3, hits give low values 0.919 | locus YDR502C, strain sam2, hits give low values 1.02 | locus YEL003W, strain gim4, hits give low values 0.974 | locus YEL037C, strain rad23, hits give low values 0.988 | locus YEL061C, strain CIN8 (second series), hits give low values 0.981 | locus YEL061C, strain CIN8, hits give low values 1.01 | locus YER015W, strain faa2, hits give low values 1.01 | locus YER016W, strain bim1, hits give low values 1 | locus YER110C, hits give low values 1.01 | locus YER111C, strain swi4, hits give low values 0.98 | locus YER155C, strain BEM2 (second series), hits give low values 1 | locus YER155C, strain BEM2, hits give low values 1.01 | locus YER167W, strain BCK2, hits give low values 0.997 | locus YFR010W, strain ubp6, hits give low values 0.996 | locus YGL078C, strain dbp3, hits give low values 1.01 | locus YGL086W, strain mad1, hits give low values 1.01 | locus YGL167C, strain pmr1, hits give low values 1.01 | locus YGL173C, strain kem1, hits give low values 1.02 | locus YGL227W, strain vid30, hits give low values 0.982 | locus YGL240W, strain doc1, hits give low values 1.05 | locus YGL248W, strain PDE1, hits give low values 0.99 | locus YGL253W, strain hxk2, hits give low values 1.01 | locus YGR078C, strain PAC10, hits give low values 1.02 | locus YGR135W, strain pre9, hits give low values 1.02 | locus YGR229C, strain SMI1, hits give low values 1.01 | locus YGR252W, strain gcn5, hits give low values 1.05 | locus YHR013C, strain ard1, hits give low values 1.06 | locus YHR027C, strain rpn1, hits give low values 1.03 | locus YHR030C, strain SLT2, hits give low values 1.01 and 0.97 | locus YHR079C, strain IRE1 (second series), hits give low values 1.02 | locus YHR079C, strain IRE1, hits give low values 0.979 | locus YHR094C, strain hxt1, hits give low values 1.01 | locus YHR129C, strain ARP1, hits give low values 0.99 | locus YHR142W, strain chs7, hits give low values 0.975 | locus YHR200W, strain rpn10, hits give low values 1.01 | locus YIL066C, strain RNR3, hits give low values 1.02 | locus YIL073C, strain SPO22, hits give low values 1.04 | locus YIL125W, strain kgd1, hits give low values 1 | locus YIR030C, strain dcg1, hits give low values 1.01 | locus YJL092W, strain hpr5, hits give low values 0.976 | locus YJL095W, strain BCK1 (second series), hits give low values 1.01 | locus YJL095W, strain BCK1, hits give low values 0.99 and 0.98 | locus YJL115W, strain asf1, hits give low values 0.998 | locus YJL129C, strain trk1, hits give low values 0.96 | locus YJL134W, strain LCB3, hits give low values 1 | locus YJL154C, strain vps35, hits give low values 0.978 | locus YJL164C, strain tpk1, hits give low values 0.991 | locus YJL166W, strain qcr8, hits give low values 1.02 | locus YJL168C, strain set2, hits give low values 1.01 | locus YJL187C, strain SWE1 (second series), hits give low values 1.02 | locus YJL187C, strain SWE1, hits give low values 1.01 | locus YJR043C, strain POL32, hits give low values 1.01 | locus YJR066W, strain TOR1, hits give low values 0.914
